Data published in PubChem BioAssay (Tox21).
Values joined by “and” are separate entries in the source; they are usually repeats but may differ in a detail not shown here. Identical values can stand only once. Inconclusive results are not listed. Entries that show only a call come without a potency. Some structures have more than one record in an assay (separate samples or runs), and their calls can disagree. Active and inactive are the calls of the source. Unless noted, the call rests on the fitted dose curve; in most records, active means well fitted curve in the direction sought with a large enough effect in the repeat runs; inconclusive means weak or mixed curves; inactive means no such curve, though single readings can be large; an effect the other way counts as inactive or inconclusive.

Columns and labels:
[1] = qHTS assay for small molecules that induce genotoxicity in human embryonic kidney cells expressing luciferase-tagged ATAD5 (AID 651632); further: nearly all actives have a fitted effect of over 15% in size
How it was run: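 Reporter cells (HEK293T) express luciferase-tagged ATAD5, a protein that accumulates after DNA damage. Treat 16 hr at 37C/5% CO2, add Amplite, wait 30 min at RT, and read luminescence.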

[2] = qHTS assay for small molecules that induce genotoxicity in human embryonic kidney cells expressing luciferase-tagged ATAD5 - cell viability (AID 651634; calls by dose curve; further: nearly all actives have a fitted effect of over 25% in size; further: potency means the concentration at half of the fitted maximal effect)
How it was run: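 Seeding of 2,000 HEK293T ATAD5-luciferase cells per well preceded pin-tool compound transfer. Plates sat 15.5 hr at 37C under 5% CO2, then fluorescence was read after 30 min with CellTiter-Fluor.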

[3] = qHTS assay to test for compound auto fluorescence at 590 nm (red) in HepG2 cells (AID 720674)
How it was run: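 Red autofluorescence (Ex/Em 540/590 nm, Rose Bengal sodium equivalents) was measured in HepG2 cells, 2,000 per well in MEM plus 10% FBS, plated overnight at 37 C. Readings were taken 1 hr after adding 23 nL compound or DMSO, at 37 C and 5% CO2.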

[4] = qHTS assay to test for compound auto fluorescence at 535 nm (green) in HepG2 cells (AID 720675)
[5] = qHTS assay to test for compound auto fluorescence at 460 nm (blue) in HEK293 cells (AID 720678)
How it was run: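 After cell attachment (4-5 hr, 37C), compounds were pinned onto HEK293 monolayers in 10% dialyzed FBS medium. The blue channel (405/460 nm) was read following overnight culture. Equivalency was calculated against triamterene.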

[6] = qHTS assay to test for compound auto fluorescence at 590 nm (red) in HEK293 cells (AID 720679)
How it was run: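 Plates of HEK293 cells (10% dialyzed FBS) are treated with 23 nL compound or DMSO vehicle after a 4-5 hr attachment period, incubated overnight at 37C, and read for red fluorescence at 540/590nm.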

[7] = qHTS assay for small molecule disruptors of the mitochondrial membrane potential (AID 720635); further: potency means the concentration at half of the fitted maximal effect
How it was run: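 Mitochondrial membrane potential tracked with Mito-MPS dye, red aggregates (ex 540/em 590 nm) against green monomers (ex 490/em 535 nm). Compound treatment 1 hr at 37C, dye 30 min in HepG2.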

[8] = qHTS assay for small molecule agonists of the p53 signaling pathway - cell viability (AID 651633; calls by dose curve; further: nearly all actives have a fitted effect of over 30% in size; further: potency means the concentration at half of the fitted maximal effect)
How it was run: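 Viability counter-read: CellTiter-Glo luminescence (30 min, room temperature) in the same p53RE-bla plates. These plates had been exposed to compounds for 16 h at 37 C.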

[9] = qHTS assay for small molecule disruptors of the mitochondrial membrane potential - cell viability (AID 720634; calls by dose curve; further: nearly all actives have a fitted effect of over 20% in size; further: potency means the concentration at half of the fitted maximal effect)
How it was run: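 Measuring cytotoxicity alongside mitochondrial potential, the screen quantified ATP by luminescence in HepG2 cells after 1 hr compound incubation and a 30 min room-temperature CellTiter-Glo step.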

SMILES | Potency [1] | Potency [2] | outcome [3] | Potency [4] | Potency [5] | outcome [6] | Potency [7] | Potency [8] | Potency [9]
CCc1cccc(C)c1N(C(=O)CCl)[C@@H](C)COC | inactive | inactive | inactive | inactive | inactive | inactive |  |  | 
CC(C)[C@@H](Nc1ccc(C(F)(F)F)cc1Cl)C(=O)OC(C#N)c1cccc(Oc2ccccc2)c1 (stereo partly drawn) | inactive | inactive |  | inactive | inactive | inactive | 26.3 µM (active) |  | 
N#Cc1sc2c(=O)c3ccccc3c(=O)c=2sc1C#N |  | inactive | inactive | inactive | inactive | inactive | 24.3 µM (active) | 5.45 µM (active) | 24.3 µM (active)
CCC1(CC)C(=O)N=C(O)NC1=O |  | inactive | inactive | inactive | inactive | inactive |  | inactive | inactive
O=C(N[C@@H]1N=C(c2ccccc2F)c2cccc3c2N(CC3)C1=O)c1cc2ccccc2[nH]1 |  | inactive | inactive | inactive | inactive | inactive | 8.41 µM (active) | inactive | inactive
Oc1ccc2[nH]cc(CCCCN3CC=C(c4ccccc4)CC3)c2c1 |  | inactive | inactive | inactive |  | inactive |  | inactive | inactive
CCO/N=C(\CC)C1=C(O)CC(c2c(C)cc(C)cc2C)CC1=O (stereo not drawn) |  | inactive | inactive | inactive | inactive | inactive | 12.2 µM (active) | inactive | inactive
CCCCN(CCCC)C(=S)S | inactive | inactive | inactive | inactive | inactive | inactive |  |  | inactive
CN(C)c1ccc(N)cc1 |  | inactive |  | inactive | inactive | inactive | 8.42 µM (active) | inactive | inactive
[C-]1=CC=CC1.[Cl][Zr+2][Cl].c1cc[cH-]c1 |  | inactive |  | inactive |  | inactive |  | inactive | inactive
CCCCCCCCCCCCCCn1cc[n+](C)c1 | inactive | 61.3 µM (active) | inactive | inactive |  | inactive | 10.7 µM (active) and 34.3 µM (active) |  | 54.6 µM (active) and inactive
CC(C)C(Br)C(=O)NC(N)=O (stereo not drawn) | inactive | inactive | inactive | inactive | inactive | inactive |  |  | 
C=CC(=O)[O][Sn]([CH2]CCC)([CH2]CCC)[CH2]CCC |  | 1.09 µM (active) | inactive | inactive | inactive | inactive | 0.0863 µM (active) | 0.864 µM (active) | 1.93 µM (active)
CC(C)=CC1C(C(=O)OC(C#N)c2cccc(Oc3ccccc3)c2)C1(C)C (stereo not drawn) | inactive | inactive | inactive | inactive | inactive | inactive |  |  | inactive
COc1ccc2[nH]cc(CCN(C(C)C)C(C)C)c2c1 | inactive | inactive |  | inactive | inactive | inactive | inactive |  | inactive
O=[N+]([O-])c1cc(C(F)(F)F)c(Cl)c([N+](=O)[O-])c1Nc1ncc(C(F)(F)F)cc1Cl | inactive | 30.6 µM (active) | inactive | inactive | inactive | inactive | 0.243 µM (active) |  | 0.172 µM (active)
c1ccc(Nc2ccc(Nc3ccccc3)cc2)cc1 | inactive | inactive | inactive | inactive | inactive | inactive | 8.6 µM (active) |  | 24.2 µM (active)
Clc1ccc(C(Cl)(Cl)Cl)cc1Cl | inactive |  | inactive | inactive | inactive | inactive | 59.8 µM (active) |  | inactive
CC(Cc1ccc(O)cc1)NCC(O)c1cc(O)cc(O)c1 (stereo not drawn) |  | inactive |  | inactive | inactive | inactive | inactive |  | inactive
CCNc1nc(NC(C)C(C)C)nc(SC)n1 (stereo not drawn) |  | inactive | inactive | inactive | inactive | inactive | 7.7 µM (active) |  | inactive
COC(=O)/C=C(\C)OP(=O)(OC)OC |  | inactive | inactive | inactive | inactive | inactive |  |  | 
CC(=O)[O-].CC(=O)[O-].[Co+2] |  | inactive | inactive | inactive | inactive | inactive |  |  | 
S=C=NCCc1ccccc1 |  |  | inactive | inactive | inactive | inactive | 38.6 µM (active) |  | inactive
Oc1cc(Cl)cc(Cl)c1 |  | inactive |  | inactive | inactive | inactive | 9.79 µM (active) | inactive | 
CCCCn1cc[n+](C)c1 (tested in a mixture with another compound) |  | inactive | inactive | inactive | inactive | inactive | inactive |  | inactive
